Measurements reported in PubChem BioAssay.
The source made the active and inactive calls. Unless noted, no rule for the calls is given here.

Key:
[1] = compounds binding Alexa647 anti-His antibody – biochemical, small-molecule microarray, 635 nm fluorescence, artefact control for SMM control protein annotation, primary screen (AID 1128); conditions: higher = more signal;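 also: score merges feature fluorescence with signal-to-noise for each printed compound spot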
[2] = system: Human papillomavirus type 1a E7 protein (residues 1-88); experiment: HPV1a E7 small-molecule binders, primary screen, biochemical, small-molecule microarray, residues 1-88, 635 nm (AID 1129); conditions: small-molecule microarray binding, fluorescence 635 nm; higher = more signal
[3] = molecular target: Focal adhesion kinase 1 (Homo sapiens) (UniProt Q05397); experiment: PTK2 protein binding on printed compound slides – biochemical, small-molecule microarray, 635/667 nm fluorescence, BSA, DTT, primary screen (AID 1130); conditions: 635 nm fluorescence, higher = more signal;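 also: composite of spot emission at 667 nm and signal to noise over triplicate slides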
[4] = system: Fibrinogen (Alexa647-labelled); experiment: Alexa647-fibrinogen binding to printed small molecules – biochemical, small-molecule microarray, 635/667 nm fluorescence, artefact control for SMM control-protein annotation, profiling panel (AID 1131); conditions: fibrinogen-A647 binding fluorescence, higher = more signal;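 also: z-score merges 667 nm fluorescence with per-spot signal-to-noise over triplicate slides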
[5] = molecular target: Follistatin (Homo sapiens) (UniProt P19883); experiment: FST protein binding to printed compounds – biochemical, small-molecule microarray, 635/667 nm fluorescence, primary screen (AID 1132); conditions: 635 nm fluorescence, higher = more signal
[6] = molecular target: Fibroblast growth factor 2 (Homo sapiens) (UniProt P09038); experiment: basic fibroblast growth factor binding to printed compounds – biochemical, small-molecule microarray, 635/667 nm fluorescence, primary screen (AID 1133); conditions: FGF2, fluorescence 635/667, higher = more signal
[7] = JC-1 mitochondrial potential readout, lung cancer cells – cell-based, A549, JC-1 fluorescence, basal, 24 h, 100 nL, profiling panel (AID 1138); conditions: higher = more signal;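 also: A549 lung adenocarcinoma cells under basal conditions with no added stimulus; test concentration not given here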
[8] = system: Lefty1; experiment: Lefty1 protein binding to printed compounds – biochemical, small-molecule microarray, 635/667 nm fluorescence, primary screen (AID 1139); conditions: fluorescence 635/667, higher = more signal
[9] = system: wheat germ agglutinin (Triticum aestivum), Alexa647-labelled; experiment: Alexa647-WGA lectin binding to printed small molecules – biochemical, small-molecule microarray, 635/667 nm fluorescence, artefact control for SMM control-protein annotation, profiling panel (AID 1140); conditions: WGA-A647 binding, 635 nm fluorescence, higher = more signal;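 also: score merges 667 nm feature emission with signal to noise over triplicate slides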
[10] = molecular target: Luciferin 4-monooxygenase (Photinus pyralis) (UniProt P08659); experiment: inhibition of purified Photinus pyralis luciferase – biochemical, luminescence, purified enzyme, 2006 set, primary screen (AID 1141); conditions: purified firefly luciferase, SteadyGlo luminescence, 30 min; higher = more signal, called active from +8 up or from −8 down;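 also: cell-free assay with purified firefly luciferase at 100 ng per well in PBS; test concentration not given here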
[11] = system: Wnt5a (protein binding on small-molecule microarray); experiment: small molecules binding Wnt5a protein – biophysical, small-molecule microarray, 635/667 nm fluorescence, primary screen (AID 1142); conditions: 635 nm fluorescence, higher = more signal;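 also: fluorescence read at 667 nm with signal to noise per printed feature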
[12] = ATP-based viability of Huh7 replicon cells – cell-based, CellTiter-Glo luminescence, basal, 48 h, cytotoxicity control for HCV replication inhibitor project, primary screen (AID 1143); conditions: higher = more signal, called active from +8 up or from −8 down;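 also: Huh7 hepatoma cells carrying a hepatitis C replication reporter with no stimulus; test concentration not given here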
[13] = Pseudomonas biofilm growth suppression – PAO1 strain, BacTiter-Glo luminescence, LB-PBS, primary screen (AID 1144); conditions: P. aeruginosa PAO1 biofilm, 12 h, higher = more signal
[14] = basal CRE-LacZ reporter activity in PC12 – cell-based, unstimulated, primary screen (AID 1145); conditions: no forskolin, luminescence, 4.5 h, higher = more signal, called active from +8 up or from −8 down
[15] = forskolin-driven CRE-LacZ activity in PC12 – cell-based, CRE-LacZ reporter, forskolin-stimulated, primary screen (AID 1146); conditions: luminescence, 4.5 h, higher = more signal, called active from +8 up or from −8 down;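 also: PC12 cells with 6xCRE LacZ reporter stimulated by forskolin 10 µM; beta-galactosidase reporter signal reflecting CREB driven transcription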
[16] = molecular target: Streptavidin (Streptomyces avidinii) (UniProt P22629); experiment: compounds binding control protein streptavidin – biophysical, small-molecule microarray, 635/667 nm fluorescence, artefact control for SMM compound annotation, primary screen (AID 1147); conditions: higher = more signal;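 also: signal reflects streptavidin binding to arrayed compounds as a control protein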
[17] = probe aInhba binding on compound microarray – biochemical, small-molecule microarray, 635/667 nm fluorescence, primary screen (AID 1148); conditions: higher = more signal;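 also: score merges 667nm spot fluorescence with signal-to-noise for antibody binding to printed compounds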
[18] = molecular target: Torsin-1A (Homo sapiens) (UniProt O14656); experiment: TOR1A wild-type binding on microarray – cell lysate, small-molecule microarray, lysate, 635/667 nm, primary screen (AID 1149); conditions: COS7 hTOR1A-WT lysate, 635 nm fluorescence, higher = more signal
[19] = molecular target: Torsin-1A (Homo sapiens) (UniProt O14656); experiment: torsin A mutant lysate binding on microarrays – cell lysate, small-molecule microarray, COS7 lysate, 635/667 nm fluorescence, primary screen (AID 1150); conditions: COS7 hTOR1A mutant lysate, 635 nm fluorescence, higher = more signal;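 also: score pools 667 nm emission and signal to noise measuring lysate protein binding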
[20] = system: Sonic hedgehog protein (Shh); experiment: Sonic hedgehog microarray binding compounds – biochemical, small-molecule microarray, 635/667 nm fluorescence, primary screen (AID 1151); conditions: 635 nm fluorescence, higher = more signal;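 also: Shh protein binding to compounds spotted on small-molecule microarray slides; score combines spot fluorescence intensity with signal-to-noise across triplicate slides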

Sequence of Streptavidin (Streptomyces avidinii) (P22629 whole entry, looked up): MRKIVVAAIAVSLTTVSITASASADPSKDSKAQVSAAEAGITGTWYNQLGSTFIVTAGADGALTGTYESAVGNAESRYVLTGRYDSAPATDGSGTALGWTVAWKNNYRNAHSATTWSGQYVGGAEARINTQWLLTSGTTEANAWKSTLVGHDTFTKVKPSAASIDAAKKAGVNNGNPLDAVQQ
Sequence of Fibroblast growth factor 2 (Homo sapiens) (P09038 whole entry, looked up): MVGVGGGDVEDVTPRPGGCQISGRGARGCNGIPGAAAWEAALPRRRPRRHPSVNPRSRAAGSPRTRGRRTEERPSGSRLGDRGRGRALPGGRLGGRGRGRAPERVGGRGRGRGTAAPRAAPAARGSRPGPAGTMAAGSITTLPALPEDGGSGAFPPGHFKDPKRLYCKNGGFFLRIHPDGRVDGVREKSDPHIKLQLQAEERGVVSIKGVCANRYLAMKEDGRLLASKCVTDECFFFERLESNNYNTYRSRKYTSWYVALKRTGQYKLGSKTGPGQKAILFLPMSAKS
Sequence of Follistatin (Homo sapiens) (P19883 whole entry, looked up): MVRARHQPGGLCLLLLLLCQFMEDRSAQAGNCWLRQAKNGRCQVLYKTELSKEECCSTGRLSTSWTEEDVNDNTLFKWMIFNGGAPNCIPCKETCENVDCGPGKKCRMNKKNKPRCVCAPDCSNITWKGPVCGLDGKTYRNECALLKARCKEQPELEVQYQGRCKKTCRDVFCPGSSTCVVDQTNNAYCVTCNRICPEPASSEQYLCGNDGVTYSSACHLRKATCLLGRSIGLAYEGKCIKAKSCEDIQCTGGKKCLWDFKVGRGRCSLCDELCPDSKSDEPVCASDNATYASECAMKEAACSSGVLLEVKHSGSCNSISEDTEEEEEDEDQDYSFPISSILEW
Sequence of Focal adhesion kinase 1 (Homo sapiens) (Q05397 whole entry, looked up): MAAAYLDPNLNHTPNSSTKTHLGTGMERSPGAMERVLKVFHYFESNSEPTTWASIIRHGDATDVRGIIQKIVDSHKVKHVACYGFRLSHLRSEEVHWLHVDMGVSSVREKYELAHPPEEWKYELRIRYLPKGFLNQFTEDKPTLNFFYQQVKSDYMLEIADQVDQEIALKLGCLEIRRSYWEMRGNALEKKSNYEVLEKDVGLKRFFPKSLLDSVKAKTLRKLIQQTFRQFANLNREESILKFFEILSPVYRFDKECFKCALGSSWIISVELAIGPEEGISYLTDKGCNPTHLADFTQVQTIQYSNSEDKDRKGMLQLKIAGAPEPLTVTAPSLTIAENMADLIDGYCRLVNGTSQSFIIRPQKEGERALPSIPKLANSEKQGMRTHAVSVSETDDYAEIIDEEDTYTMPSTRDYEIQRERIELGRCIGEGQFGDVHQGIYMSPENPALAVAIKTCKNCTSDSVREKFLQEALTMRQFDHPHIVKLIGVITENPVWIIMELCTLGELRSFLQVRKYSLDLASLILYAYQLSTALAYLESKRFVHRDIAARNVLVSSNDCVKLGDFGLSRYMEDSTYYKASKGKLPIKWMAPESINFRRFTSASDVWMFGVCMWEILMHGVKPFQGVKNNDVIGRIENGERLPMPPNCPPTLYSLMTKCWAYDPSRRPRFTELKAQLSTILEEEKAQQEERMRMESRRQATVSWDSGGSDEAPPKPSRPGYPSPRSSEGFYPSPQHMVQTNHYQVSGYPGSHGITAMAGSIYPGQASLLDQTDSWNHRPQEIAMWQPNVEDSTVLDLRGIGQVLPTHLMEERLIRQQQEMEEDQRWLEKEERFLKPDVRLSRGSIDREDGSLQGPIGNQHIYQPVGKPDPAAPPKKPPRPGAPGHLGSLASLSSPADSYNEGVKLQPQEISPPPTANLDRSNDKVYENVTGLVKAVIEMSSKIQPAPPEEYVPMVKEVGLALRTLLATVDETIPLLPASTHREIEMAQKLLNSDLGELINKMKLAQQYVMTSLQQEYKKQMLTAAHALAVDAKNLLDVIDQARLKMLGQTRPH
Sequence of Torsin-1A (Homo sapiens) (O14656 whole entry, looked up): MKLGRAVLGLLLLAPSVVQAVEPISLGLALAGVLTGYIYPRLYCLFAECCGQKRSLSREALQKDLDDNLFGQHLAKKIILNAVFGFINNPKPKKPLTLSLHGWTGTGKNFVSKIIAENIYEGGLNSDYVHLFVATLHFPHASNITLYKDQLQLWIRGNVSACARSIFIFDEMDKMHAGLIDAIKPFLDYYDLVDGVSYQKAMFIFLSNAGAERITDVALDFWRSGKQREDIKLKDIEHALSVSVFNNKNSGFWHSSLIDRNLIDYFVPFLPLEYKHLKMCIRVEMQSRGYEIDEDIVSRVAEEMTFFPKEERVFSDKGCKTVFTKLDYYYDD
Sequence of Luciferin 4-monooxygenase (Photinus pyralis) (P08659 whole entry, looked up): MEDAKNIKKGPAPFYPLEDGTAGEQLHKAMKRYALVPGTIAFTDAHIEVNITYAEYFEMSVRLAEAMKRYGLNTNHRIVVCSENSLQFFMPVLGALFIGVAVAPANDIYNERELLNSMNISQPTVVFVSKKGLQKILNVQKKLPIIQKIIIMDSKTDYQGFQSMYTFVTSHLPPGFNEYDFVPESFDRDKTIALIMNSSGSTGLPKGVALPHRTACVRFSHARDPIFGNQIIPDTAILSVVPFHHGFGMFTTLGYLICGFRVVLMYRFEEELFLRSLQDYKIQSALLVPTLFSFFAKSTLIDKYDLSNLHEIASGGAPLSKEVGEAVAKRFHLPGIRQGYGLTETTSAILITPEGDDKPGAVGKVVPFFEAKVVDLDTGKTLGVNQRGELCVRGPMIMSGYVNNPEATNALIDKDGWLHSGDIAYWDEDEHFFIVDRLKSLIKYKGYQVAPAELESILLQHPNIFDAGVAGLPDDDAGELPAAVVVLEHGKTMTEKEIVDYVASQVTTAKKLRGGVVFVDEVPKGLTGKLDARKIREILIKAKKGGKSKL

Structure (SMILES)	composite z-score [1]	composite z-score [2]	composite z-score [3]	composite z-score [4]	composite z-score [5]	composite z-score [6]	z-score [7]	composite z-score [8]	composite z-score [9]	z-score [10]	composite z-score [11]	z-score [12]	z-score [13]	z-score [14]	z-score [15]	composite z-score [16]	composite z-score [17]	composite z-score [18]	composite z-score [19]	composite z-score [20]
CCOc1cc(C(O)C2C=CC3C(=O)NC(=O)C3N2Nc2ccccn2)ccc1O (stereo not given)	0.227	0.255	-0.0976	-0.32	0.262	0.835	0.208	-0.0684	-0.298	0.25 (inactive)	0.342	0.961 (inactive)	0.543 (inactive)	-0.333 (inactive)	0.153 (inactive)	0.171	-0.158	-0.0106	0.12	-0.476
COCCOC(=O)N1C(=O)[C@@]2(c3cc(C#CC4(O)CCCCCC4)ccc31)[C@H](C(=O)NC[C@H](O)c1ccccc1)[C@H]1C(=O)O[C@H](c3ccccc3)[C@H](c3ccccc3)N1[C@@H]2c1ccc(OCCO)cc1	0.726	1.21	0.444	0.95	0.822	0.94	-1.49	0.473	0.357	0.531 (inactive)	-0.0894	-3.38 (inactive)	-0.401 (inactive)	-0.285 (inactive)	0.0759 (inactive)	-0.0815	0.217	0.0969	0.124	1.72
O=C1OCCC=C[C@H]2OC34C=CCN(Cn5nnc6ccccc65)C(=O)[C@H]3N(CCCCCO)C(=O)[C@@H]4C12 (stereo not given in full)	2.73	-0.476	0.0209	-2.02	-0.862	-0.346	0.427	-0.559	-0.807	-0.245 (inactive)	-0.355	0.399 (inactive)	-1.04 (inactive)	0.0564 (inactive)	0.804 (inactive)	-0.686	-0.0762	0.97	1.15	0.0364
O=C1C[C@@](C(=O)NCc2ccccc2)(c2ccc([N+](=O)[O-])cc2)[C@@H](c2ccc(CO)cc2I)N1C1CCCCC1	1.12	1.2	0.532	0.805	1.43	1.25	-0.0219	0.721	0.411	-1.2 (inactive)	0.286	-4.73 (inactive)	0.781 (inactive)	0.234 (inactive)	0.583 (inactive)	0.0068	0.572	0.89	0.217	1.13
O=C(CS)NCCCCCNC(=O)[C@@H]1C[C@@H]2C(=O)N3CCC[C@H]3C(=O)N2[C@@H]1c1ccc(O)cc1	3.22	1.12	0.0999	-0.174	1.26	1.34	0.605	-0.0581	-0.339	-1.59 (inactive)	0.257	-0.237 (inactive)	-0.78 (inactive)	-0.13 (inactive)	-0.862 (inactive)	-0.23	-0.0313	0.99	1.24	0.837
